A selection: hits, their analogues and other compounds. The true share with any hit is near 1.3%.
MazEF act: MazEF (E. coli) toxin RNase activation; P0AE70; FAM/BHQ RNA-DNA oligo cleavage fluorescence, 5 h; activation, % at 20 µM; hit rate 0.32% among 350,000; AID 504720; in the data active = activation above about 50%
PfHsp40 yeast: compounds rescuing yeast from Plasmodium falciparum HSP40 toxicity; S. cerevisiae expressing PfHsp40, growth rescue, ATP luminescence; AID 504582; hit rate 0.68% among 340,000; growth rescue, % at 12.5 µM; in the data active = growth rescue above about 28%, passing the limit was not always enough;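 also: yeast W303a lacking pdr1 and pdr3 grown in galactose medium; growth measured after three days at 30 °C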
ugtP null kill: compounds lethal to S. aureus RN4220 ugtP deletion mutant | hit rate 0.54% among 330,000 | OD600 growth, 16 h | growth inhibition, % (no concentration beside the values) | AID 1259309; in the data active = growth inhibition above about 68%;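 also: plate controls were untreated wells for no effect and antibiotic for full effect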
Sa RN4220 lethal: kills Staphylococcus aureus RN4220 | inhibition, % (no concentration beside the values) | hit rate 0.33% among 330,000 | S. aureus RN4220 growth, OD600, 16 h; in the data active = inhibition above about 85%;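 also: plate controls were untreated cells for no effect and reference antibiotic for full effect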
TcdB GH inh: TcdB glycohydrolase inhibition; hit rate 0.24% among 350,000; inhibition, % at 9.99 µM; P18177; TcdB glycohydrolase enzymatic assay, plate reader; AID 652162; in the data active = inhibition above about 10%
Target sequence (P18177 whole entry, looked up): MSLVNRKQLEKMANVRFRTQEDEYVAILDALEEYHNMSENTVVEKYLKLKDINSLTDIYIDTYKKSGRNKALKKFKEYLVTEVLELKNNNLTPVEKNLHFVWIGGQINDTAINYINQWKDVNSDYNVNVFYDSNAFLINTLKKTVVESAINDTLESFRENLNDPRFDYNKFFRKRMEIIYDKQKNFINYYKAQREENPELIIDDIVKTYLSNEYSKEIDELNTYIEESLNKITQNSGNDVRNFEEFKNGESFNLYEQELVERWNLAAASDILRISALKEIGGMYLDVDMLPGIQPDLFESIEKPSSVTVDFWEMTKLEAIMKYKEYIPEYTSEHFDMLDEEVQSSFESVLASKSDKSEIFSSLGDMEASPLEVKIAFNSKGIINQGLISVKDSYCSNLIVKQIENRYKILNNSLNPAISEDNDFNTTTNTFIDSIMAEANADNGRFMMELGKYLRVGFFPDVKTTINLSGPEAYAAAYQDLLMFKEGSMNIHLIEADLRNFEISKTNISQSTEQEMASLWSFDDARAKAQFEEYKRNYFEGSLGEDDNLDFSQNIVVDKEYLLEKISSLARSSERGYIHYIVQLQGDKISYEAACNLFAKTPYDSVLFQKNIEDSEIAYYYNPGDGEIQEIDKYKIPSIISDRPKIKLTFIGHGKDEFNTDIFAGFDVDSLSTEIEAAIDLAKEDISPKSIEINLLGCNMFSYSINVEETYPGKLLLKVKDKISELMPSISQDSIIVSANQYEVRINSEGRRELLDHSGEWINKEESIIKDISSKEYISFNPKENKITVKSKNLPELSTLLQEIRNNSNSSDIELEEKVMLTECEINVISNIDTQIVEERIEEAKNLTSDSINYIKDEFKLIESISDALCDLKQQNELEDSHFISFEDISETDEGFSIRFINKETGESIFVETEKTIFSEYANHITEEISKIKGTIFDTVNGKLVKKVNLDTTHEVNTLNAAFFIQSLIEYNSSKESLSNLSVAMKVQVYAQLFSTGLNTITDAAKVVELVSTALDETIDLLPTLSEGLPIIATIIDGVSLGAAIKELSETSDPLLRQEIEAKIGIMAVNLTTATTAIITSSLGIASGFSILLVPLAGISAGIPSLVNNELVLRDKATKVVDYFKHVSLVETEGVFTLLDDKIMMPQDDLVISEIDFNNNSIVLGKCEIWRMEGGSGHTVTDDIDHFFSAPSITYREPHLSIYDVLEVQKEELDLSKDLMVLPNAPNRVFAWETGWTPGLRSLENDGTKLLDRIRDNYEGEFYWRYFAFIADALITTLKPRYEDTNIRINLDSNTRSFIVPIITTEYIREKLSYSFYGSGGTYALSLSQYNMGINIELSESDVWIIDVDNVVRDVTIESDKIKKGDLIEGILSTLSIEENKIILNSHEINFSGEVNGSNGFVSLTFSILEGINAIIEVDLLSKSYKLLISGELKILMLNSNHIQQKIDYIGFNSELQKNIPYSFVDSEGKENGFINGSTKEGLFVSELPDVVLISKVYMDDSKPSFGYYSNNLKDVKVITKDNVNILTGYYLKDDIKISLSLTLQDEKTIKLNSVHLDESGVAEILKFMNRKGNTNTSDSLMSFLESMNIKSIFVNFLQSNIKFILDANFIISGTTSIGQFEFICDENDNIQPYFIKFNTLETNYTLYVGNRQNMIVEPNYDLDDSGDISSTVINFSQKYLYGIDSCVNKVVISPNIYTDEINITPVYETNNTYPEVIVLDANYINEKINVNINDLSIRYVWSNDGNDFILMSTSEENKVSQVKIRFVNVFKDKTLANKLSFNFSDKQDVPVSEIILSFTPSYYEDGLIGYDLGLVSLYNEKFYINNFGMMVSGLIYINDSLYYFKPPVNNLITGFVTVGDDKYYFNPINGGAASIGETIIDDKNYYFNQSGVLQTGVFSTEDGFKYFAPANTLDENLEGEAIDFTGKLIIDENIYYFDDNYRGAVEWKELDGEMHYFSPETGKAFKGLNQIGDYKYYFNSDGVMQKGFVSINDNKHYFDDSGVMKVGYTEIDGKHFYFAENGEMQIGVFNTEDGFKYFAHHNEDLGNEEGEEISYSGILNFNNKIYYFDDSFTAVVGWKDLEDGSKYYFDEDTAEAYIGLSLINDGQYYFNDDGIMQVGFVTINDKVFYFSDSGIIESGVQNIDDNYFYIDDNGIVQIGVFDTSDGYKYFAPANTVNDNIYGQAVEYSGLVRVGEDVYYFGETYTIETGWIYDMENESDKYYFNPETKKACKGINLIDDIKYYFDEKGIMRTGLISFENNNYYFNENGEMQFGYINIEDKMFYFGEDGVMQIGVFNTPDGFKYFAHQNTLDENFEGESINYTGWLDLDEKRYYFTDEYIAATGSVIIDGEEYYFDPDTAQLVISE
Mtb hypoxia inh: inhibitors of hypoxia-regulated fluorescent reporter in Mycobacterium tuberculosis. M. tuberculosis hypoxia-regulated fluorescent reporter, fluorescence. fluorescence inhibition, % (no concentration beside the values). hit rate 0.1% among 300,000; in the data active = fluorescence inhibition mostly above about 23%, no sharp cut-off; inactive = mostly below about 17%
* marks the source's active call; other numbers are inactive results.

`C[C@@H]1CN([C@@H](C)CO)S(=O)(=O)c2ccc(C3=CCCC3)cc2O[C@@H]1CN(C)Cc1ccccn1` gave TcdB GH inh 1.0.
Screening Cc1cc(=O)[nH]c(NN=Cc2ccc(Cl)c([N+](=O)[O-])c2)n1 returned ugtP null kill 6.6, Sa RN4220 lethal 2.2 and Mtb hypoxia inh -12.5.
O=C(N/N=C/c1c(O)n(-c2ccccc2Cl)c(=O)c2ccccc12)c1cccnc1 was read as MazEF act -40.2, PfHsp40 yeast 97.9*, ugtP null kill -6.3, Sa RN4220 lethal 7.6, TcdB GH inh 0.7 and Mtb hypoxia inh -9.1.
Screening Cn1c(=O)c2[nH]c(=S)n(Cc3ccccc3)c2n(C)c1=O returned MazEF act 5.4, PfHsp40 yeast -2.6, ugtP null kill 5.1, Sa RN4220 lethal 5.6, TcdB GH inh 49.6* and Mtb hypoxia inh 6.7.
COc1cc(N=Nc2c(C)n(C)n(-c3ccccc3)c2=O)ccc1N was read as MazEF act 0.8, PfHsp40 yeast 0.2, ugtP null kill 12.5, Sa RN4220 lethal 7.6, TcdB GH inh 14.1* and Mtb hypoxia inh 12.8.
Screening O=C(/C=C/c1ccccc1)Nc1scc(-c2ccccc2)c1C(=O)O returned MazEF act 7.4, PfHsp40 yeast 51.0*, ugtP null kill -11.5, Sa RN4220 lethal 8.4, TcdB GH inh 8.0 and Mtb hypoxia inh 4.8.
`Cc1nc(SCC(=O)Nc2c(C)n(C)n(-c3ccccc3)c2=O)c2cnn(-c3ccccc3)c2n1` gave MazEF act -2.1, PfHsp40 yeast 0.7, ugtP null kill 0.7, Sa RN4220 lethal 6.4, TcdB GH inh -0.4 and Mtb hypoxia inh 7.3.
For Cc1ccc(C2=Nc3ccccc3N=C(c3ccco3)C2)c(O)c1 the results were MazEF act 12.2, PfHsp40 yeast 0.8, ugtP null kill -1.0, Sa RN4220 lethal -13.3 and Mtb hypoxia inh 7.5.
For Cn1cc(C(=O)OCC(=O)NC2(C#N)CCCC2)c2ccccc21 the results were MazEF act 0.1, PfHsp40 yeast 65.7*, ugtP null kill 1.2, Sa RN4220 lethal 5.0, TcdB GH inh -0.4 and Mtb hypoxia inh 12.3.
`CCOC(=O)Nc1ccc(Oc2ccccc2)cc1` gave MazEF act 4.8, PfHsp40 yeast 2.1, ugtP null kill 26.2, Sa RN4220 lethal 3.1 and Mtb hypoxia inh 6.9.
For O=c1cc2c(=O)oc3cc(O)c(O)oc3c2c(O)c1O the results were MazEF act 54.7*, PfHsp40 yeast 19.3, ugtP null kill 18.2, Sa RN4220 lethal 7.8, TcdB GH inh -5.1 and Mtb hypoxia inh 3.1.
`COc1cc2nncc(SC)c2cc1OC` gave MazEF act 6.1, PfHsp40 yeast -0.8, ugtP null kill 9.1, Sa RN4220 lethal 5.7, TcdB GH inh 10.9* and Mtb hypoxia inh 14.9.
For CNC[C@@H]1Oc2c(NC(=O)Nc3c(C)noc3C)cccc2C(=O)N([C@@H](C)CO)C[C@H]1C the results were TcdB GH inh 0.0.
`Cc1ccc(-c2nnc(CSc3nc4cc5c(cc4cc3C)OCO5)o2)cc1` gave MazEF act 436.6*, PfHsp40 yeast -0.1, ugtP null kill -15.6, Sa RN4220 lethal 15.9 and Mtb hypoxia inh 0.9.
`C[C@@]12C(=O)Nc3ccc(Br)cc3C(=O)N1C1c3cc(Br)ccc3OCC1C2c1ccccc1` (some centres not stated) gave ugtP null kill -9.2, Sa RN4220 lethal -12.5 and Mtb hypoxia inh -3.8.
C[C@@H]1CN([C@@H](C)CO)C(=O)Cc2cc(NC(=O)Nc3ccc(C(F)(F)F)cc3)ccc2O[C@@H]1CN(C)S(=O)(=O)c1cn(C)cn1 was read as TcdB GH inh -0.8.
Screening C[C@@H]1CN([C@@H](C)CO)C(=O)c2cc(NS(=O)(=O)c3ccccc3)ccc2O[C@H]1CN(C)S(C)(=O)=O returned TcdB GH inh -0.4.
Screening O=C(Cc1ccccc1)N1CC(=O)N2[C@H](C1)[C@@H](c1ccc(C3=CCCC3)cc1)[C@@H]2CO returned TcdB GH inh 1.1.
`CCOC(=O)N1CCN(S(=O)(=O)c2ccc(C(=O)Nc3sc4c(c3C(=O)OC)CCN(C)C4)cc2)CC1` gave MazEF act 295.4*, PfHsp40 yeast -0.5, ugtP null kill 1.8, Sa RN4220 lethal 0.0, TcdB GH inh -2.9 and Mtb hypoxia inh 1.3.
CCNC(=S)NNC(=O)c1cc(-c2ccccc2C)nc2ccccc12 was read as MazEF act -2.9, PfHsp40 yeast 1.4, ugtP null kill 5.5, Sa RN4220 lethal 4.3 and Mtb hypoxia inh 7.3.
For CCC1(C)Cc2ccccc2-c2nc(-c3ccccc3)oc(=O)c21 (configuration not stated) the results were MazEF act 5.9, PfHsp40 yeast 1.4, ugtP null kill 85.3*, Sa RN4220 lethal -1.4 and Mtb hypoxia inh 12.1.
Screening COc1ccc2c3c([nH]c2c1)[C@@H](CO)N(C(=O)Nc1ccc(F)cc1)CC31CCN(S(=O)(=O)c2cccc(F)c2)CC1 returned TcdB GH inh -0.2.
For O=C(Nc1ccc(Cl)cn1)c1cccc(S(=O)(=O)N2CCCCC2)c1 the results were MazEF act 12.6, PfHsp40 yeast 70.4*, ugtP null kill -1.2, Sa RN4220 lethal 2.9, TcdB GH inh 0.3 and Mtb hypoxia inh 6.7.
For COc1ccc(S(=O)(=O)Nc2ccc3c(c2)C(=O)N(C)C[C@H](OC)[C@@H](C)CN[C@@H](C)CO3)cc1 the results were TcdB GH inh -0.2.
O=C(C[C@@H]1C[C@H]2c3cc(NC(=O)Nc4ccc(C(F)(F)F)cc4)ccc3O[C@H]2[C@@H](CO)O1)NCc1cccnc1 was read as TcdB GH inh 0.0.
For COC(=O)c1sc2nc(SCc3ccccc3C)n(N)c(=O)c2c1C the results were MazEF act 45.8, PfHsp40 yeast -0.8, ugtP null kill -1.8, Sa RN4220 lethal 3.8, TcdB GH inh 16.4* and Mtb hypoxia inh 3.1.
For O=C(C[C@H]1C=C[C@H](NC(=O)C2CCC2)[C@@H](CO)O1)NC1CCC1 the results were TcdB GH inh 0.4.
Cc1cc(C(=O)NNC(=O)c2ccc(Cl)cc2)c2ccccc2n1 was read as MazEF act 2.4, PfHsp40 yeast 65.4*, ugtP null kill 3.9, Sa RN4220 lethal 6.8, TcdB GH inh 0.0 and Mtb hypoxia inh 5.1.
`Cc1nc(SC(C)C(=O)Nc2cccc(C(F)(F)F)c2)c2c(C)c(C(=O)O)sc2n1` (configuration not stated) gave MazEF act -16.1, PfHsp40 yeast 48.8*, ugtP null kill 12.1, Sa RN4220 lethal 14.4, TcdB GH inh -1.5 and Mtb hypoxia inh -6.3.
Nc1c(Cl)ncnc1NCCc1ccc(O)cc1 was read as MazEF act 13.4, PfHsp40 yeast 0.1, ugtP null kill 2.6, Sa RN4220 lethal 2.3, TcdB GH inh 11.0* and Mtb hypoxia inh 13.0.
C=CCn1c(=C2C(=O)N(CC)C(=S)N2C)sc(=C2Sc3cc(OC)ccc3N2C)c1=O was read as ugtP null kill 1.8, Sa RN4220 lethal 2.1 and Mtb hypoxia inh -4.8.
COc1ccc2cnn(CCOc3cc(C)ccc3C(C)C)c(=O)c2c1OC was read as MazEF act 5.2, PfHsp40 yeast 319.8*, ugtP null kill 35.1, Sa RN4220 lethal 10.1 and Mtb hypoxia inh -6.7.
`CO[C@@H]1CN(C)C(=O)c2ccc(NC(=O)C3CCCC3)cc2OC[C@H](C)N(C)C[C@H]1C` gave TcdB GH inh 0.1.
CC1CN(S(=O)(=O)c2ccc(C(=O)Nc3nnc(-c4ccc5c(c4)CCCC5)o3)cc2)CC(C)O1 (configuration not stated) was read as MazEF act 3.6, PfHsp40 yeast -1.0, ugtP null kill 98.6*, Sa RN4220 lethal 98.8*, TcdB GH inh 0.7 and Mtb hypoxia inh -0.6.

Compound activity as filed in PubChem.
